# Laboratory results published in PubChem BioAssay AID1159580 (chemical genetic matrix, 2015).
# “And” between values parts separate entries of the source, which are not always exact repeats. Equal values may be shown once. Among all 5,500 compounds or so, about 2,000 (36%) were called active. Inconclusive results (about 18%) are left out. The list shows a part of the results. A number with no mark means an inactive call. Cut-off read from the data, not from the text of the source: active = normalized growth mostly below about 0.91 (no sharp cut-off); inconclusive = no clear call, values can overlap the other calls; inactive = mostly above about 0.92.
# Assay: chemical genetic growth profiling, strain panel (AID 1159580);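 note: tested at 20 µM; growth read once vehicle control cultures reached saturation at 30 °C; 1 = growth at the plate median or of vehicle wells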
# Settings: S. cerevisiae deletion strains, growth OD
# [1] = locus YAL040C, strain CLN3, stronger effect = lower value
# [2] = locus YCL061C, strain MRC1 (second series), stronger effect = lower value
# [3] = locus YDR363W, strain ESC2, stronger effect = lower value
# [4] = locus YER002W, strain NOP16, stronger effect = lower value
# [5] = locus YGR229C, strain SMI1, stronger effect = lower value
# [6] = locus YMR263W, strain SAP30, stronger effect = lower value
# [7] = locus YNL175C, strain NOP13, stronger effect = lower value
# [8] = locus YNL197C, strain WHI3, stronger effect = lower value
# [9] = locus YNL224C, strain SQS1, stronger effect = lower value
# [10] = locus YOR083W, strain WHI5 (second series), stronger effect = lower value
# [11] = locus YPL241C, strain CIN2, stronger effect = lower value
smiles,measurement,setting,value
Clc1cc(Cl)cc(-c2nc(SCc3ccc(Cl)cc3Cl)n[nH]2)c1,normalized growth,"locus YAR019C, strain CDC15, stronger effect = lower value",0.991
same,normalized growth,"locus YBL105C, strain PKC1, stronger effect = lower value",0.99
same,normalized growth,"locus YBR135W, strain CKS1, stronger effect = lower value",0.982
same,normalized growth,"locus YBR136W, strain MEC1, stronger effect = lower value",0.998
same,normalized growth,"locus YBR160W, strain CDC28, stronger effect = lower value",0.991
same,normalized growth,"locus YDL017W, strain CDC7, stronger effect = lower value",0.987
same,normalized growth,"locus YDL028C, strain MPS1, stronger effect = lower value",0.995
same,normalized growth,"locus YDL101C, strain DUN1, stronger effect = lower value",1
same,normalized growth,"locus YDL108W, strain KIN28, stronger effect = lower value",0.986
same,normalized growth,"locus YDL132W, strain cdc53, stronger effect = lower value",0.981
same,normalized growth,"locus YDL214C, strain PRR2, stronger effect = lower value",0.913
same,normalized growth,"locus YDR052C, strain DBF4, stronger effect = lower value",0.998
same,normalized growth,"locus YDR054C, strain cdc34, stronger effect = lower value",0.984
same,normalized growth,"locus YDR226W, strain ADK1, stronger effect = lower value",0.992
same,normalized growth,"locus YDR477W, strain SNF1, stronger effect = lower value",0.938
same,normalized growth,"locus YER123W, strain YCK3, stronger effect = lower value",0.908
same,normalized growth,"locus YER133W, strain GLC7, stronger effect = lower value",0.968
same,normalized growth,"locus YFL009W, strain cdc4, stronger effect = lower value",0.981
same,normalized growth,"locus YFL029C, strain CAK1, stronger effect = lower value",0.995
same,normalized growth,"locus YFR003C, strain YPI1, stronger effect = lower value",0.995
same,normalized growth,"locus YFR019W, strain FAB1, stronger effect = lower value",0.901
same,normalized growth,"locus YFR028C, strain CDC14, stronger effect = lower value",1
same,normalized growth,"locus YGR040W, strain KSS1, stronger effect = lower value",0.964
same,normalized growth,"locus YGR052W, strain FMP48, stronger effect = lower value",0.937
same,normalized growth,"locus YGR092W, strain DBF2, stronger effect = lower value",0.839
same,normalized growth,"locus YHR030C, strain SLT2, stronger effect = lower value",0.356 (active)
same,normalized growth,"locus YHR079C, strain IRE1, stronger effect = lower value",0.845
same,normalized growth,"locus YHR082C, strain KSP1, stronger effect = lower value",0.911
same,normalized growth,"locus YHR205W, strain SCH9, stronger effect = lower value",0.829
same,normalized growth,"locus YIL147C, strain SLN1, stronger effect = lower value",0.992
same,normalized growth,"locus YJL095W, strain BCK1, stronger effect = lower value",0.81
same,normalized growth,"locus YJL128C, strain PBS2, stronger effect = lower value",0.964
same,normalized growth,"locus YJL157C, strain FAR1, stronger effect = lower value",0.942
same,normalized growth,"locus YJR016C, strain ILV3, stronger effect = lower value",0.987
same,normalized growth,"locus YJR066W, strain TOR1 (second series), stronger effect = lower value",0.98
same,normalized growth,"locus YJR066W, strain TOR1, stronger effect = lower value",0.893
same,normalized growth,"locus YKL048C, strain ELM1, stronger effect = lower value",0.964
same,normalized growth,"locus YKL067W, strain YNK1, stronger effect = lower value",0.882
same,normalized growth,"locus YKL101W, strain HSL1, stronger effect = lower value",0.891
same,normalized growth,"locus YKL193C, strain SDS22, stronger effect = lower value",0.985
same,normalized growth,"locus YKL203C, strain TOR2, stronger effect = lower value",1.05
same,normalized growth,"locus YLR113W, strain HOG1, stronger effect = lower value",0.772 (active)
same,normalized growth,"locus YLR133W, strain CKI1, stronger effect = lower value",0.924
same,normalized growth,"locus YLR403W, strain SFP1, stronger effect = lower value",0.963
same,normalized growth,"locus YML070W, strain DAK1, stronger effect = lower value",0.92
same,normalized growth,"locus YMR001C, strain CDC5, stronger effect = lower value",0.988
same,normalized growth,"locus YMR205C, strain PFK2 (second series), stronger effect = lower value",0.927
same,normalized growth,"locus YMR277W, strain FCP1, stronger effect = lower value",0.983
same,normalized growth,"locus YNL006W, strain LST8, stronger effect = lower value",0.965
same,normalized growth,"locus YNL020C, strain ARK1, stronger effect = lower value",0.914
same,normalized growth,"locus YNL161W, strain CBK1, stronger effect = lower value",0.991
same,normalized growth,"locus YNL183C, strain NPR1, stronger effect = lower value",0.916
same,normalized growth,"locus YNL207W, strain RIO2, stronger effect = lower value",0.983
same,normalized growth,"locus YNL222W, strain SSU72, stronger effect = lower value",0.987
same,normalized growth,"locus YNL307C, strain MCK1 (second series), stronger effect = lower value",0.864
same,normalized growth,"locus YOL078W, strain AVO1, stronger effect = lower value",0.985
same,normalized growth,"locus YOL136C, strain PFK27, stronger effect = lower value",0.893
same,normalized growth,"locus YOR061W, strain CKA2, stronger effect = lower value",0.756
same,normalized growth,"locus YOR119C, strain RIO1, stronger effect = lower value",0.956
same,normalized growth,"locus YOR231W, strain MKK1, stronger effect = lower value",0.873
same,normalized growth,"locus YOR329C, strain SCD5, stronger effect = lower value",0.986
same,normalized growth,"locus YPL031C, strain PHO85, stronger effect = lower value",0.927
same,normalized growth,"locus YPL153C, strain RAD53, stronger effect = lower value",0.889
same,normalized growth,"locus YPL204W, strain HRR25, stronger effect = lower value",0.915
same,normalized growth,"locus YPL209C, strain IPL1, stronger effect = lower value",0.985
same,normalized growth,"locus YPL256C, strain CLN2, stronger effect = lower value",0.835 (active)
same,normalized growth,"locus YPR025C, strain CCL1, stronger effect = lower value",0.98
same,normalized growth,"locus YPR106W, strain ISR1, stronger effect = lower value",0.981
same,normalized growth,"locus YPR111W, strain DBF20, stronger effect = lower value",0.948
same,normalized growth,"strain NNK1, stronger effect = lower value",0.981
same,normalized growth,"strain TSCII, stronger effect = lower value",0.993
NN=C(N)N,normalized growth,"locus YAL013W, strain DEP1, stronger effect = lower value",1.03 and 1.01
same,normalized growth,[1],0.987 and 0.992
same,normalized growth,[2],1
same,normalized growth,[3],1.03
same,normalized growth,[4],1.03 and 0.995
same,normalized growth,[5],1.03
same,normalized growth,[6],1.01
same,normalized growth,"locus YNL153C, strain GIM3, stronger effect = lower value",1.01
same,normalized growth,[7],1.02 and 1.01
same,normalized growth,[8],1.01
same,normalized growth,[9],0.993 and 1.03
same,normalized growth,[10],1.02 and 1.01
same,normalized growth,[11],1.01
CCN(CC)c1ncnc2c1ncn2[C@@H]1O[C@H](COP(=O)(O)OP(=O)(O)C(Br)(Br)P(=O)(O)O)[C@@H](O)[C@H]1O,normalized growth,[1],1.05
same,normalized growth,[2],1
same,normalized growth,[3],0.937
same,normalized growth,[4],1
same,normalized growth,[5],0.992
same,normalized growth,[6],0.991
same,normalized growth,"locus YNL128W, strain TEP1, stronger effect = lower value",1
same,normalized growth,[7],0.992
same,normalized growth,[8],0.977
same,normalized growth,[9],0.971
same,normalized growth,"locus YNL322C, strain KRE1, stronger effect = lower value",0.995
same,normalized growth,[10],0.979
same,normalized growth,[11],1.01
